Results as given in PubChem BioAssay AID2417 (National Center for Advancing Translational Sciences (NCATS), 2010).
The whole screen tested about 140,000 compounds, of which about 4,300 (3.1%) were called active. About 21% were inconclusive and are not listed. Only a selection was taken, and actives are over-represented in it overall. Unmarked numbers belong to inactive results.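 How the source made its calls: active means readout at or below -70, meaning at least 70% loss of cells showing the perinucleolar compartment, a nuclear body marking cancer cells; inconclusive means readout between -30 and a set limit; inactive means the rest.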

experiment: High Content Assay for Compounds that inhibit the Assembly of the Perinucleolar Compartment; conditions: PC3M PTB-GFP, PNC prevalence imaging, 16 h; at 10 µM; hits give low values;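 further: plate controls were DMSO wells for no effect and camptothecin positive control wells for full effect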
Procedure, shortened: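 PC3M cells stably expressing PTB-GFP, 750–1000 cells/well, treated 16 h at 37 °C with compound (23 nl of library stock), in duplicate. After paraformaldehyde fixation and Hoechst stain, imaged at 20x; PNC prevalence scored by image analysis.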

| SMILES | activity change (PNC), negative = inhibition |
| --- | --- |
| COc1cc(OC)cc(C(=O)NCC(=O)OCc2csc(-c3ccccc3)n2)c1 | 0.666% |
| O=c1c2sccc2nc(SCc2cc(=O)n3ccccc3n2)n1-c1ccc(Br)cc1 | 0.678% |
| O=C(c1ccc(Cl)c(Cl)c1)N1CCCC1 | 50.1% |
| COCCCNCCOCCOc1ccc(Cl)cc1Br | 40.2% |
| CC(O)c1nc2ccccc2n1Cc1ccc([N+](=O)[O-])cc1 (configuration not stated) | 9.78% |
| O=C(CCCOc1ccccc1)Nc1cccc(C(=O)O)c1 | 11.1% |
| O=C(CC(=O)N/N=C\c1cccc(Cl)c1Cl)NCc1ccccc1 | 44.3% |
| O=C(N/N=C/c1cc([N+](=O)[O-])ccc1O)/C(=C\c1cccs1)NC(=O)c1ccccc1 | 25.3% |
| Cc1ccnc(NS(=O)(=O)c2ccc(NC(=O)c3ccc(S(=O)(=O)N4CCOCC4)cc3)cc2)n1 | -19.3% |
| Cc1cccc(NC(=O)CN2C(=O)CNC2=O)c1 | 48.7% |
| CCCc1[nH]nc2c1C(C1CC=CCC1)C(C#N)=C(N)O2 (configuration not stated) | 26.7% |
| COc1ccc(CNC(=O)CN(Cc2ccc(Cl)cc2)S(C)(=O)=O)cc1 | 48.3% |
| COc1ccc(CC(=O)Nc2c3c(nn2-c2cccc(Cl)c2)CS(=O)C3)cc1 (configuration not stated) | -119% (active) |
| CCc1ccc(NC(=O)C(C)OC(=O)/C=C/c2cccc([N+](=O)[O-])c2)cc1 (configuration not stated) | 10.2% |
| CCOC(=O)c1ccc(N/C(=N/S(=O)(=O)c2ccccc2)c2ccccc2)cc1 | 3.77% |
| CCCC(=O)Nc1ccc(C(=O)N/N=C/c2ccc[nH]2)cc1 | -29.4% |
| COc1ccc(NC(=O)c2ccc(C#CC(C)(C)O)cc2)cc1 | -12.4% |
| CC1Cc2ccccc2N1C(=O)Cn1cnc2ccccc2c1=O (configuration not stated) | -80.4% (active) |
| COc1cc(NC(=S)NNC(=O)CC(C)C)c(OC)cc1Cl | 20.5% |
| COc1ccc(/C=C/C(=O)OCC(=O)Nc2cccc(Oc3ccccc3)c2)c(OC)c1 | 25.2% |
| CC(=O)c1c(O)cc2n(c1=O)-c1ccc(Cl)cc1C2(C)C | -2.74% |
| CN(C)CCNC(=O)/C(=C/c1cccc([N+](=O)[O-])c1)NC(=O)c1ccccc1 | -1.37% |
| O=C1NC(c2ccccc2)CCC1(Cl)Cl (configuration not stated) | -7.09% |
| CC(=O)Nc1cccc(Oc2cc(C#N)c(C#N)cc2N2CCOCC2)c1 | -107% (active) |

| SMILES | activity change (PNC), negative = inhibition |
| --- | --- |
| COC(=O)C1=C(C)N(C)C(C)=C(C(=O)OC)C1c1cccc(Br)c1 | 20% |
| CC(C)(C)c1cc(C(=O)NCc2cccnc2)ccn1 | 47.5% |
| COc1cc(/C=C2\SC(=S)N(Nc3ncc(C(F)(F)F)cc3Cl)C2=O)cc(OC)c1OC | 7.84% |
| CC(C)Oc1ccc(CC(=O)NNC(=S)Nc2ccc(Br)cc2)cc1 | -113% (active) |
| O=C(O)Cc1ccc(NC(=O)c2cccs2)cc1 | -2.77% |
| NS(=O)(=O)c1cc(C(=O)NCCOc2ccccc2)c(Cl)cc1Cl | -9.28% |
| COc1ccc(C(=O)Nc2ccc(S(=O)(=O)NC(C)C)cc2)cc1 | -112% (active) |
| CCc1ccc(-c2cc(C(=O)NN3CCN(C)CC3)c3ccccc3n2)cc1 | -5.44% |
| Cc1ccc(N2C(=O)C(NC(=O)c3c(F)cccc3F)(C(F)(F)F)C3=C2CC(C)(C)CC3=O)cc1 (configuration not stated) | -6.53% |
| Cc1cccc(OCCNC(=S)NC(=O)c2cccnc2)c1 | 17.2% |
| Cc1nn(Cc2ccc(F)cc2)c(C)c1NC(=O)c1cccnc1Cl | -102% (active) |
| C=CCNC(=S)NNC(=O)c1ccc(Br)o1 | -23.4% |
| CC(=O)NNC1=Nc2ccccc2N(C)C(C)C1 (configuration not stated) | 41.2% |
| COc1ccc2c(c1)C(SCC(=O)NCc1ccccc1)CC(C)(C)O2 (configuration not stated) | 27.2% |
| CC1=C(C(=O)Nc2ccccc2)C(c2cccs2)C(C#N)=C(SCC#N)N1 (configuration not stated) | -107% (active) |
| COc1ccc(C(=O)O/N=C(\N)Cc2ccc(Cl)cc2Cl)cc1OC | -26.7% |
| COc1cccc(NC(=O)CN2CCN(c3nc(-c4cccc(OC)c4)cs3)CC2)c1 | 43% |
| COc1ccccc1N1CCN(C(=O)c2ccc(S(=O)(=O)N3CCCCC3)cc2)CC1 | 48.1% |
| COCCOC(=O)c1c(C)oc2cc(Br)c(OCC(N)=O)cc12 | -7.11% |
| Cn1nnnc1SCC(=O)N1CCN(C(c2ccccc2)c2ccccc2)CC1 | -100% (active) |
| COc1ccccc1OCc1ccc(C(=O)N2CCN(C)CC2)o1 | -19.3% |
| CCN1CCN(C(=O)C2(NC(=O)Nc3cccc(F)c3)CCCCC2)CC1 | -83.6% (active) |
| COCCNC(=O)COc1ccc(C)c(C)c1 | -16.6% |
